Source: PubChem
An excerpt weighted towards active compounds, which were near 3.5% of everything screened.
MITF primary: blocks human microphthalmia-associated transcription factor; O75030; AlphaScreen MITF homodimerization, bead proximity signal; inhibition, % at 2.6 µM; hit rate 0.91% among 650,000; AID 1259374; in the data active = inhibition above about 50%;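 also: 0% = vehicle wells with protein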
GPR151 activ: activates the human receptor GPR151 | PathHunter beta-arrestin GPR151 cells, luminescence | Q8TDV0 | activation, % at 11.2 µM | hit rate 1% among 650,000; in the data active = activation above about 4.9%;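 also: 0% = median of compound wells and 100% = cells with positive control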
Target sequence (Q8TDV0 whole entry, looked up): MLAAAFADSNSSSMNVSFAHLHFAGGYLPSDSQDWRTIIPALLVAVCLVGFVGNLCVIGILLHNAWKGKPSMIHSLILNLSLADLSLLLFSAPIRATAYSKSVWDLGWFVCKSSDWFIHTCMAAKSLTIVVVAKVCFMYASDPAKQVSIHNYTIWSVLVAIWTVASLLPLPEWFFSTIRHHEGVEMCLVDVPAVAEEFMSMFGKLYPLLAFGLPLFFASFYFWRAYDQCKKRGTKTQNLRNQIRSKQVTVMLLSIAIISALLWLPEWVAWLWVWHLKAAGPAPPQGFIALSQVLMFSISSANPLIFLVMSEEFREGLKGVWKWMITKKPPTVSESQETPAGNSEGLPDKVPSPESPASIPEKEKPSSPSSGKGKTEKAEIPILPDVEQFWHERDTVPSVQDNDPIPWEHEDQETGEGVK
TEAD-YAP inh: TEAD-YAP interaction inhibition. hit rate 1.4% among 640,000. HEK-TIYL cells, TEAD-Gal4/YAP UAS-luciferase luminescence. inhibition, % at 9.12 µM; in the data active = inhibition above about 32%;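 also: 0% = median of test compound wells and 100% = reference inhibitor wells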
FBW7 activator: activators of human E3 ligase FBW7. Q969H0. AlphaScreen FBW7–phospho-cyclin E peptide binding, activator screen. normalized activity (activation), % at 26.1 µM. hit rate 0.13% among 650,000. AID 1259310; in the data active = normalized activity above about 1.9%;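 also: purified mutant Fbw7 with reduced substrate affinity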
* marks the source's active call; other numbers are inactive results; ! = not confirmed by another sample.

SMILES	MITF primary	GPR151 activ	TEAD-YAP inh	FBW7 activator
CC(OC(=O)c1ccco1)C(=O)NCc1ccccc1 (stereo not given)	22	0	1	0
Cc1cc(N2CCOCC2)nc2ccc(NC(=O)c3ccncc3)cc12	6	0	49*	0
CCn1c(SCc2nc(-c3ccc(C)cc3)no2)nnc1-c1ccncc1	-1	0	-7	0
COc1ccc(OC)c(/C=C2/C(=O)ON=C2C)c1	46	0	-4	0
C/C(=N\Nc1nc2ccccc2[nH]1)c1cccnc1	-4	1	-17	0
COCCN(C(=O)CCc1nnc(-c2ccc3c(c2)OCO3)o1)C(C)C	8	0	-39	0
Nc1ccccc1Oc1nnnn1-c1ccccc1	13	0	6	0
Cc1nc2c(C)cccn2c1C(=O)N1CCCC1	8	1	5	0
CN1CCN(c2ccc(-c3cccc(C(=O)NCc4nc5ccccc5[nH]4)n3)cc2)CC1	13	2	49*	0
N#C/C(=C\c1ccc(-c2cccc([N+](=O)[O-])c2)o1)C(N)=O	7	1	8	0
Cc1ccc(NC(=O)c2n[nH]c3ccccc23)cc1	15	-7	45*	0
CC(C)OCCCNc1ncnc2ccc(Br)cc12	-8	1	46*	0
CC(=O)[C@]1(O)Cc2c(O)c3c(c(O)c2[C@@H](O[C@H]2C[C@H](N)[C@H](O)[C@H](C)O2)C1)C(=O)c1ccccc1C3=O	12	1	-33	0
Cc1ccc(C(=O)Cn2c(C(=O)O)cc3ccccc32)cc1	-2	1	4	0
Cc1cnc(CNc2cc(-c3cncc(-c4ccccc4)c3)nc(C)n2)cn1	0	1	46*	0
Cc1ccc(Nc2nc(CSc3nnc(N)s3)cs2)cc1	7	0	44*	0
O=C(Cc1ccc2c(c1)OCCCO2)c1ccc(O)cc1O	3	2	61*	0
COC(=O)Cc1nc(NCc2ccccc2)c2c(C)c(C)sc2n1	8	1	67*	1
N#C/C(=C\c1cc([N+](=O)[O-])ccc1Cl)c1nn(CCO)c(N)c1C#N	10	0	67*	0
COc1ccc(CC(=O)c2ccc(O)cc2O)cc1	-4	0	34*!	0
COc1cccc(C(=O)Nc2ccccc2C(=O)Nc2ccccc2OC)c1	0	1	43*	0
CCn1nc(CN)c2ccccc2c1=O	0	1	43*	0
O=c1c(CN2CCN(c3cccc(Cl)c3)CC2)coc2ccccc12	53*	0	43*	0
Cc1oc2c(c1C(=O)N1CCCC1)C(=O)c1ccccc1C2=O	16	-1	54*	0
Nc1ncnc(N/N=C/c2ccccc2OC(F)F)c1[N+](=O)[O-]	8	-8	48*	-1
SMILES	MITF primary	GPR151 activ	TEAD-YAP inh	FBW7 activator
CCOC(=O)CSc1nc(NCC2CCCO2)c2ccccc2n1 (stereo not given)	15	0	9	0
CC(=O)N1CCN(c2ccc(NC(=O)c3ccccc3)cc2)CC1	38	-1	-49	0
O=C(CCl)NCCOc1ccccc1	-9	0	36*	0
O=C(c1ccccc1)N1CCN(c2nc(-c3ccc(F)cc3)cs2)CC1	-15	-1	2	0
O=C(NC1CCN(Cc2ccccc2)CC1)c1ccc2cncc(-c3ccccc3)c2n1	16	1	65*	0
CC1CCC(C(C)C)C(OC(=O)Cn2c(-c3ccccc3)[n+](C)c3ccccc32)C1 (stereo not given)	4	1	83*	0
c1ccc(CN2CCC(N3CCN(C4CCN(Cc5ccccc5)CC4)CC3)CC2)cc1	21	0	16	0
N#C/C(=N/Nc1cccc(C(F)(F)F)c1)C(N)=S	-2	0	47*	0
COc1ccc(Nc2nc(NCc3cccc(C(F)(F)F)c3)c3cc(OC)c(OC)cc3n2)cc1	8	2	17	0
O=C(CNC(=S)N(CCCN1CCOCC1)Cc1cccs1)N1CCC2(CC1)OCCO2	9	-1	-3	0
O=C(COc1cccc(Cl)c1)Nc1ccccc1[N+](=O)[O-]	-4	2	32*	0
COC(=O)c1cn[nH]c1NC(=S)Nc1ccc(C)cc1C	5	-2	80*	0
COc1ccc(CC2(CO)CCN(Cc3cnc(SC)nc3)CC2)cc1	4	-1	1	0
COc1ccc(O)c(CN2CCCCC2)c1	-4	0	-9	0
O=C(CN1Cc2ccccc2OC(c2ccsc2)C1)NCc1cccnc1 (stereo not given)	7	0	10	0
Cc1nc(Oc2ccc(Cl)cc2)c(C(=O)NCc2ccc(Cl)cc2)c(C)c1Cl	-7	1	-6	0
O=[N+]([O-])c1cccc(CN2CCC(N3CCN(Cc4ccccc4)CC3)CC2)c1	23	-1	-6	0
COCCn1c(=NC(=O)Cc2ccccc2)sc2cc(S(C)(=O)=O)ccc21	-1	-1	-6	0
COCCOC(=O)C1=C(C)NC2=C(C(=O)CC(c3ccccc3)C2)C1c1ccc(OCc2ccccc2)cc1 (stereo not given)	9	0	-10	3.4*
COc1ccc(Oc2nc(C)cc(C)n2)cc1	4	-2	-10	1
Cc1ccc(-c2cccc3cnc(Nc4ccc(C(=O)NC5CC5)cc4)nc23)cn1	-4	-1	64*	0
COC(=O)c1ccc(C(=O)OC)c(NC(=O)c2ccc(Cl)cc2[N+](=O)[O-])c1	-4	-1	-2	0
Cc1[nH]n(-c2ccccc2)c(=O)c1/C=N/NC(C)(C)C	-17	-1	0	-1
O=S(=O)(c1ccc2c(c1)N=Cc1c(F)cccc1O2)N1CCOCC1	-11	0	45*	0
COC(=O)c1ccccc1NC(=O)Cn1c(-c2nonc2N)nc2ccccc21	11	0	54*	0
SMILES	MITF primary	GPR151 activ	TEAD-YAP inh	FBW7 activator
CC(C(=O)OCc1ccc(F)cc1)N1C(=O)C(=O)c2cc(Br)ccc21 (stereo not given)	53*	1	0	0
CCCCC(=O)NC(c1ccc(Cl)cc1)c1ccc2cccnc2c1O (stereo not given)	27	0	85*	-1
CCCOC(=O)c1ccc(NC(=O)c2ccc(Cl)c(Cl)c2)cc1	4	1	-4	0
O=C(O)c1ccc(/C=C/c2nc3ccccc3s2)cc1	-3	-2	-40	0
CC(C)NC(=O)c1nn2c(c1Br)NC(c1cccs1)CC2C(F)(F)F (stereo not given)	-2	0	0	0
Cn1nnc(N2C(=O)C(O)=C(C(=O)c3ccco3)C2c2ccccc2)n1 (stereo not given)	2	-2	-1	0
Cc1nc2ccc(-c3cnn(-c4cccc(N5CCOCC5)c4)c3)cc2c(=O)n1C	7	0	87*	0
CCOC(=O)C1=CS/C(=C2/C(=S)C(C)(C)N(C(=O)CC(C)C)c3ccc(OCC)cc32)S1	-4	0	7	0
COc1ccc(Nc2cc(C)nc(-n3nc(C)cc3C)n2)c(OC)c1	-7	-1	66*	-1
COc1cc(Nc2nc(Nc3ccc(NC(C)=O)cc3)c3ncn(-c4ccccc4)c3n2)cc(OC)c1OC	-9	-2	39*	0
